DENV2 CPE – inhibitors of DENV2 cytopathic effect; CPE inhibition, % at 9.99 µM; hit rate 1.7% among 350,000; DENV2-infected cells, cytopathic effect rescue, plate reader; in the data active = CPE inhibition above about 20%, passing the limit was not always enough; tested in BHK-21 cells
rRNA inh HTS – inhibitors of bacterial rRNA selective over humanized ribosomes. AID 720706. E. coli WT GFP vs humanized-ribosome RFP mutants, fluorescence, 24 h; stronger effect = lower value; DMSO median 0, no signal -100. GFP signal change (wild-type ribosome), % (no concentration beside the values). hit rate 1.6% among 350,000;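 active = significant combined selectivity score with lowered wild-type GFP, culture density cut under 30%, mutant RFP and density less affected; inactive = any of these conditions unmet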
CaV13 ICDI inh – Disruptors of the CACNA1D IQ motif to Ca2+-dependent inactivation inhibitor domain association, primary screening, Förster resonance energy transfer in intact living …; hit rate 0.098% among 340,000; inhibition, % at 12.3 µM; AID 743397; HEK cells, CFP/YFP FRET ICDI-IQ, plate reader, 10 min; percent FRET-ratio fall versus neutral wells;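 active = mean replicate inhibition of at least 30% and at least 1% of replicates passing that level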
GSIS activator – GLuc luminescence reporter in INS-1E cells, primary screen for activators of glucose-dependent secretion of insulin; INS-1E GLuc reporter insulin secretion, 2-3 h; activation, % at 16.6 µM; hit rate 0.61% among 370,000; AID 743287;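 active = lowest replicate activation of at least 40%, so every replicate reaches that level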
ERAP1 inh – ERAP1 (human) enzyme inhibition; Q9NZ08; recombinant ERAP1, Leu-AMC fluorescence, 60 min; inhibition, % at 10.7 µM; hit rate 0.15% among 340,000;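 active = mean replicate inhibition of at least 30%, or all replicates individually reaching that 30% level; inactive = mean below 30% and not every replicate reaching it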
Target sequence (Q9NZ08 whole entry, looked up): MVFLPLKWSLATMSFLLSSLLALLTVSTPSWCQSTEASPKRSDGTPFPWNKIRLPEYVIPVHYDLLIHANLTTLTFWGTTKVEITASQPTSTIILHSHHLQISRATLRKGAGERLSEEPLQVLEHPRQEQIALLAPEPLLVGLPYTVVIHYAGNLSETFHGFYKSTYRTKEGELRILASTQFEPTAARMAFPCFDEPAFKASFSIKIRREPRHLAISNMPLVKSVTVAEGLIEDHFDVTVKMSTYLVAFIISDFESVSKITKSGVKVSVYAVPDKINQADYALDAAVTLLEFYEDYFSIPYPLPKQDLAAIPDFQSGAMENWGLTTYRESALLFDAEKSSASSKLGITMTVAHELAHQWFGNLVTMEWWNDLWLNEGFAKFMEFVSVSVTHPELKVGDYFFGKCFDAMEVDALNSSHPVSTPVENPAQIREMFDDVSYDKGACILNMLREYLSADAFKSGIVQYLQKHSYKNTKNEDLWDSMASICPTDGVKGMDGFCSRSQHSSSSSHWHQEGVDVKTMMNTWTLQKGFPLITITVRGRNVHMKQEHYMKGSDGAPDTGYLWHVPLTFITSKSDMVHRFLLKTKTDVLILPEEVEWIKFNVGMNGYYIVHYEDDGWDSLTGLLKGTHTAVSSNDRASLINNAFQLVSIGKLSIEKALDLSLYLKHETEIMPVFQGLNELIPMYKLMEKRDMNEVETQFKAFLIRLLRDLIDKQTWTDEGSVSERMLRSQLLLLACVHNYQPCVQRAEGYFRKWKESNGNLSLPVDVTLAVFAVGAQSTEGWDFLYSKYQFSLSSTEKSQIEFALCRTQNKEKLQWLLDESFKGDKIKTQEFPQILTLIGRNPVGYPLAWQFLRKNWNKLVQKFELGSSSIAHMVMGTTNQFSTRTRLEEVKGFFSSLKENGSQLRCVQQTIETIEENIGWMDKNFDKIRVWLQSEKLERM
PGC1a acetyl inh – lowers PGC1a acetylation signal in U2OS cells; AlphaScreen anti-acetyl-lysine; with virally co-expressed GCN5 acetyltransferase; inhibition, % at 15.6 µM; hit rate 0.17% among 350,000; AID 651687;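 active = every replicate shows inhibition of at least 40%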
Of the large screens only hits and unclear results are named; the others gave an inactive call; ! = not confirmed by another sample. Shown are actives, neighbours in structure and some others; about 3.2% of the full set was active somewhere.

C[C@@H]1CN([C@H](C)CO)C(=O)c2cc(NC(=O)CCC(F)(F)F)ccc2O[C@@H](C)CCCCO[C@@H]1CN(C)C(=O)C1CCCCC1	DENV2 CPE 87.5 (no result: CaV13 ICDI inh)
CSc1ccccc1NC(=O)CN(C)CC(=O)Nc1ccc(S(=O)(=O)N2CCCC2)cc1	none
O=C(COc1ccccc1/C=C\c1[nH]c(=O)[nH]c(=O)c1[N+](=O)[O-])Nc1ccccc1	rRNA inh HTS -31.1
CCOc1ccc2oc(C(=O)N(C)CCc3ccc(OC)c(OC)c3)c(C)c2c1	DENV2 CPE inconclusive, GSIS activator 49.7
O=[N+]([O-])c1ccc(Nc2nc(N/N=C/c3cccc(F)c3)nc(N3CCCC3)n2)cc1	none (no result: PGC1a acetyl inh)
N#C[C@@H]1[C@H](c2ccccc2C2=CCCCC2)[C@H](CO)N1C(=O)Cc1ccncc1	PGC1a acetyl inh 44.7 (no result: CaV13 ICDI inh)
COc1ccc(-c2ccc(C3[C@@H]4CN(S(=O)(=O)c5ccccc5C)C[C@H]3N4)cc2)cc1 (stereo partly specified)	DENV2 CPE 31! (no result: CaV13 ICDI inh, ERAP1 inh)
N=C(N)c1ccc(N=Nc2c(O)ccc3c2[nH]c2ccccc23)cc1	rRNA inh HTS -30, GSIS activator 47
COc1cccc(CN2[C@H](CO)[C@@H](c3ccccc3)C23CN(C(=O)C2CCOCC2)C3)c1	none (no result: CaV13 ICDI inh)
COc1ccc([Si](C)(C)[C@H]2[C@H](CCO)O[C@@]3(C(=O)N(Cc4ccc(NC(C)=O)cc4)c4ccccc43)[C@@H]2C)cc1	none (no result: rRNA inh HTS, CaV13 ICDI inh, GSIS activator)
COc1cccc(-c2ccc3c(c2)[C@@H]2[C@@H](CCN2C(=O)Nc2ccccc2OC)[C@@H](CO)N3C)c1	DENV2 CPE 29.0 (no result: CaV13 ICDI inh)
Cc1ccccc1S(=O)(=O)NC(=O)C1(C)CCN1C(=O)CC(c1ccccc1)c1ccccc1 (stereo unspecified)	DENV2 CPE 38
CN(C)c1ccc(Sc2ccc3nc(N)nc(N)c3c2)cc1	PGC1a acetyl inh 45.8
C[C@@H]1CCCCO[C@@H](CN(C)S(=O)(=O)c2ccc(F)cc2)[C@H](C)CN([C@H](C)CO)C(=O)c2cc(NC(=O)Nc3ccc4c(c3)OCO4)ccc2O1	DENV2 CPE 23.8 (no result: CaV13 ICDI inh)
O=C(C[C@@H]1CC[C@@H](NS(=O)(=O)c2ccc(F)cc2)[C@@H](CO)O1)NCc1ccc(Cl)c(Cl)c1	none (no result: CaV13 ICDI inh)
CCC(=O)Nc1ccc2c(c1)OC[C@@H](C)N(Cc1nccs1)C[C@@H](C)[C@@H](OC)CN(C)C2=O	none (no result: CaV13 ICDI inh)
O=C(O)C/C(=C\c1ccc(N2CCOCC2)c([N+](=O)[O-])c1)c1nc2ccccc2s1	rRNA inh HTS -25
C[C@@H]1CCCCO[C@@H](CN(C)C(=O)Cc2ccccc2)[C@@H](C)CN([C@@H](C)CO)C(=O)c2cc(NC(=O)CCC(F)(F)F)ccc2O1	none (no result: CaV13 ICDI inh, ERAP1 inh)
O=C(Nc1cc(F)ccc1F)N1CCCCN2[C@@H](CO)[C@H](c3ccc(-c4cccnc4)cc3)[C@@H]2C1	rRNA inh HTS -24.5 (no result: DENV2 CPE, CaV13 ICDI inh, ERAP1 inh)
CCN(Cc1ccc(OC)c(F)c1)C(=O)C1CCCO1 (stereo unspecified)	ERAP1 inh 50
COc1cc(/C=C2\SC(=S)N(C(C(=O)O)c3ccccc3)C2=O)cc(OC)c1OC (stereo unspecified)	rRNA inh HTS -26.3
C[C@@H]1CN([C@@H](C)CO)C(=O)c2cc(-c3cccnc3)cnc2O[C@H]1CN(C)C(=O)C1CCCCC1	none (no result: DENV2 CPE, CaV13 ICDI inh, ERAP1 inh)
Clc1ccc2nc(C3CCCCC3)c(CC3CCCCC3)n2c1	DENV2 CPE 38.2 (no result: rRNA inh HTS, GSIS activator)
Cc1ccc(S(=O)(=O)N(C)C[C@@H]2Oc3ncc(/C=C/c4ccccc4)cc3C(=O)N([C@H](C)CO)C[C@@H]2C)cc1	DENV2 CPE 23 (no result: CaV13 ICDI inh)
CC(NCC(=O)Nc1cc(S(=O)(=O)N2CCCCCC2)ccc1Cl)c1ccccc1 (stereo unspecified)	rRNA inh HTS -23.4 (no result: PGC1a acetyl inh)
COc1ccc2c3c(n(C)c2c1)[C@H](CO)N(C(=O)C1CCOCC1)CC31CN(C(=O)C2CC2)C1	DENV2 CPE 22 (no result: CaV13 ICDI inh, PGC1a acetyl inh)
CC(=O)N(C)C[C@@H]1Oc2ccc(N)cc2C(=O)N(C)C[C@@H]1C	none (no result: DENV2 CPE, CaV13 ICDI inh, ERAP1 inh, PGC1a acetyl inh)
Cc1ccc(OCC(=O)N2CCN(c3nnc(-c4ccccc4)c4ccccc34)CC2)cc1	none (no result: DENV2 CPE, rRNA inh HTS, GSIS activator, ERAP1 inh)
CC(=O)Nc1ccc(C=NNC(=O)c2ccc(NS(=O)(=O)c3cccs3)cc2)cc1	none
Cc1cccc(OCCNc2cc(N3CCN(C)CC3)ccc2[N+](=O)[O-])c1	none (no result: DENV2 CPE, rRNA inh HTS, ERAP1 inh)
O=C(Nc1ccc2c(c1)OCO2)N[C@@H]1CC[C@H](CCNC(=O)C2CCCCC2)O[C@@H]1CO	none (no result: CaV13 ICDI inh)
CCCCn1c(N)c(N(CCOC)C(=O)c2cnc(C)cn2)c(=O)[nH]c1=O	ERAP1 inh 49 (no result: PGC1a acetyl inh)
CN(Cc1ccccc1)c1ccc(S(=O)(=O)N2CCOCC2)cn1	none (no result: DENV2 CPE, rRNA inh HTS, CaV13 ICDI inh, GSIS activator, ERAP1 inh)
C[C@H](CO)N1C[C@H](C)[C@H](CN(C)Cc2ccc3c(c2)OCO3)Oc2ccc(NC(=O)CCCCCC(=O)Nc3ccccc3N)cc2CC1=O	DENV2 CPE 25 (no result: CaV13 ICDI inh)
CCC(=O)N(CC(C)C)C[C@@H]1[C@@H](c2ccccc2)[C@@H](CO)N1S(C)(=O)=O	DENV2 CPE 29 (no result: CaV13 ICDI inh, ERAP1 inh, PGC1a acetyl inh)
C[C@@H]1CN([C@H](C)CO)C(=O)c2cccc(NC(=O)Nc3ccccc3)c2O[C@H]1CN(C)C(=O)Nc1ccccc1	DENV2 CPE 52.3 (no result: CaV13 ICDI inh)
N#C[C@H]1[C@@H](c2ccccc2C2=CCCC2)[C@H](CO)N1C(=O)c1ccccn1	none (no result: CaV13 ICDI inh)
Cc1cccc(-c2ccc([C@@H]3[C@@H](CO)N4C(=O)CN(C(=O)c5cnccn5)C[C@@H]34)cc2)c1	none (no result: DENV2 CPE, CaV13 ICDI inh, ERAP1 inh, PGC1a acetyl inh)
CC(=O)N(C)C[C@@H]1Oc2ncc(C#CCc3ccccc3)cc2C(=O)N([C@@H](C)CO)C[C@H]1C	none (no result: CaV13 ICDI inh)
CCCC#Cc1ccc2c(c1)[C@@H]1[C@@H](CCN1S(=O)(=O)c1ccccc1F)[C@@H](CO)N2	none (no result: CaV13 ICDI inh, PGC1a acetyl inh)
COc1ccc(NC(=O)N(C)C[C@H]2Oc3c(NC(=O)C4CCOCC4)cccc3C(=O)N([C@H](C)CO)C[C@H]2C)cc1	none (no result: CaV13 ICDI inh)
CC(C)CC#Cc1ccc2c(c1)O[C@H](CN(C)S(=O)(=O)c1cccc(F)c1)[C@H](C)CN([C@@H](C)CO)S2(=O)=O	none (no result: CaV13 ICDI inh)
O=C(C[C@H]1CC[C@H]2[C@@H](COC[C@@H](O)CN2S(=O)(=O)c2ccccc2Cl)O1)NCc1ccccc1Cl	DENV2 CPE 72.6 (no result: CaV13 ICDI inh)
CC(C)(C)[C@H]1C=C(C(=O)N2CCCC2)O[C@@H](OCc2ccc(CO)cc2)C1	none (no result: rRNA inh HTS, CaV13 ICDI inh, GSIS activator)
CNC[C@H]1Oc2c(NC(=O)C3CCCCC3)cccc2C(=O)N([C@@H](C)CO)C[C@H]1C	none (no result: CaV13 ICDI inh)
COc1cc(-c2noc(C)c2/C=C/c2ccc(C(=O)O)cc2)cc(OC)c1OC	ERAP1 inh 41.9 (no result: DENV2 CPE, GSIS activator)
N#C/C(=C\c1ccc2c(c1)OCCO2)C(=O)NC1CCCCC1	DENV2 CPE 62 (no result: GSIS activator, PGC1a acetyl inh)

Screening results as filed in PubChem BioAssay.
